This passage reports activation, activity change, negative = inhibition and Potency results from PubChem BioAssay (NCATS).

Assay [1] addresses Cellular tumor antigen p53 (Homo sapiens) (UniProt P04637). Briefly: Primary qHTS for small molecule compounds that upregulate eGFP-tagged delta133p53alpha (in N-terminal) cells. (AID 2060322). Further: nearly all actives have a fitted effect of over 75% in size. Further: potency means the concentration at half of the fitted maximal effect.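 On activation: series mostly up to about 56 µM; 0% = DMSO vehicle and 100% = reference activator.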 The note with it: NCI-H358 eGFP-delta133p53alpha fluorescence, 24 h; activation: active compounds read high. An outline of the steps:
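NCI-H358 cells pre-induced 24 h with 10 ng/ml doxycycline to express N-terminal eGFP-delta133p53alpha, then dosed 24 h at 37C without doxycycline; fixed, Hoechst-stained, GFP intensity by laser scanning cytometry, normalized to DMSO (0%) and 57.5 uM 5-azacytidine (100%).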

The target in assay [2] is Aldehyde dehydrogenase, mitochondrial (Homo sapiens) (UniProt P05091). The experiment in a line: qHTS for Inhibitors of the Aldehyde Dehydrogenase Family (ALDH2) Primary screen (AID 2061308).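 Further: plate controls were vehicle for no effect and reference inhibitor for full effect; nearly all actives have a fitted effect of over 55% in size.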 Background: In qHTS, concentration-response curves come from the screen itself.
Assay [3] deals with Retinaldehyde dehydrogenase 3 (Homo sapiens) (UniProt P47895). The experiment in a line: qHTS for Inhibitors of the Aldehyde Dehydrogenase Family (ALDH1A3) Primary screen (AID 2061315).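 Further: plate controls were DMSO vehicle for no effect and reference inhibitor for full effect.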

Values joined by “and” are separate entries in the source; they are usually repeats but may differ in a detail not shown here. Equal values may be shown once. Records with an inconclusive call do not appear. Unmarked numbers belong to inactive results. Active and inactive are the calls of the source. The call rests on the fitted dose curve; in most records, active means well fitted curve in the direction sought with a large enough effect; inconclusive means small, poorly fitted or top-dose-only effect, or another doubt; inactive means no such curve, though single readings can be large; an effect the other way counts as inactive or inconclusive.

Sequence of Cellular tumor antigen p53 (Homo sapiens) (P04637 whole entry, looked up): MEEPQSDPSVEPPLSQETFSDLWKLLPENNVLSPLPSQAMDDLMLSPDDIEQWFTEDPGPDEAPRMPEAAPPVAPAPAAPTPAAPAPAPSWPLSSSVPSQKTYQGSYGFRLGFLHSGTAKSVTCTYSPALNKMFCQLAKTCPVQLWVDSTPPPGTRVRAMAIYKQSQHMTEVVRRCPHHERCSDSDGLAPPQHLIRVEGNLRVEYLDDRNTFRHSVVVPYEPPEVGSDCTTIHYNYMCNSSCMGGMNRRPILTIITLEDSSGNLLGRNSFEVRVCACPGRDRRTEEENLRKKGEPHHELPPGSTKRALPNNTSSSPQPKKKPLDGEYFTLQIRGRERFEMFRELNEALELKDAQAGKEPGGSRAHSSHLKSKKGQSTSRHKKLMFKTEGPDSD

`CC(=O)OCC1OC(OC2COC(OC3COC(OC4C(OC5C(CO)OC(OC6CCC7(C)C(CCC8(C)C7CC=C7C9CC(C)(C)CCC9(C(=O)OC9OC(CO)C(O)C(O)C9OC9OCC(OC%10OCC(O)(CO)C%10O)C(O)C9O)C(O)CC78C)C6(C)C)C(O)C5O)OCC(O)C4O)C(O)C3O)C(O)C2O)C(OC(=O)/C=C/c2ccccc2)C(O)C1OC(C)=O` (stereo unspecified): in assay [1], the activation is 11.5%. Moreover, the activity change, negative = inhibition in assay [2] was 6.5% [at 11.2 µM]; in assay [3], -8.22% [at 11.2 µM].
With `C/C1=C/CCC2=CC(OC2=O)C(C)(C)/C=C/C1=O` (stereo unspecified), in assay [1], the Potency is 4.26 µM (active). The Potency result in assay [2] and in assay [3] was “inactive” throughout.
On to `C/C=C/c1cc(OC)c2c(c1)[C@@H](C)[C@@H](c1ccc(O)c(OC)c1)O2`, for which, in assay [1], the activation is -16%. Further, the Potency entry in assay [2] and in assay [3] was “inactive” throughout.
In the case of `CC(C)(O)c1ccc2c(c1)C(O)C[C@H]1[C@](C)(C(=O)O)CCC[C@]21C` (stereo partly specified), the activation in assay [1] is 3.57%. Also, the Potency entry in assay [2] and in assay [3] was “inactive” in each case.
Consider `C/C=C(/C)C(=O)O[C@H]1[C@H](OC(=O)/C(C)=C\C)[C@@]23C(CC1(C)C)[C@]1(CCC4[C@@]5(C)CC[C@H](O[C@@H]6O[C@H](C(=O)O)[C@@H](O)[C@H](O[C@@H]7O[C@H](CO)[C@H](O)[C@H](O)[C@H]7O[C@@H]7O[C@@H](C)[C@H](O)[C@@H](O)[C@H]7O[C@@H]7OC[C@@H](O)[C@H](O)[C@H]7O)[C@H]6O[C@@H]6O[C@H](CO)[C@H](O)[C@H](O)[C@H]6O)C(C)(C)C5CC[C@@]4(C)[C@]1(C)C[C@H]2O)O[C@H]3O` (stereo partly specified), for which the activation in assay [1] is -8.93%. The activity change, negative = inhibition in assay [2] is -1.6% [at 11.2 µM]; in assay [3], -5.71% [at 11.2 µM].
As to `OC[C@H]1O[C@@H](Oc2ccccc2)[C@H](O)[C@@H](O)[C@@H]1O`, the activation in assay [1] was -0.893%. The Potency result in assay [2] and in assay [3] was “inactive” each time.
In the case of `CC(=O)O[C@H](C[C@@H](C)[C@H]1C(=O)[C@H](O)[C@@]2(C)[C@@H]3CCC4C(C)(C)[C@@H](O[C@@H]5OC[C@H](O)[C@H](O)[C@H]5O)CC[C@@]45C[C@@]35CC[C@]12C)[C@@H]1OC1(C)C` (stereo partly specified), the activation in assay [1] was 8.04%. Further, the Potency entry in assay [2] and in assay [3] was “inactive” throughout.
`COc1ccc(C2(N(C)C(=O)c3ccc(NC(=O)c4ccco4)cc3)CCOCC2)cc1`: in assay [1], the activation was -10.7%. Besides, the Potency result in assay [2] and in assay [3] was “inactive” each time.
For `C[C@@H]1C(=O)O[C@H]2C[C@]34[C@H]5C[C@@H](C(C)(C)C)[C@]36[C@@H](OC(=O)[C@H]6O)O[C@]4(C(=O)O5)[C@]21O`, the activation in assay [1] is -22.1%. Further, the Potency result in assay [2] and in assay [3] was “inactive” in each case.
Take `COc1c2c(c(C)c3c1C(=O)OC3)OC1(C)CC(O)C34OC(OC)(CC(OC(C)=O)C3(C)C1C2)OC4(C)C` (stereo unspecified): the activation in assay [1] was -5.36%. Further, the Potency result in assay [2] and in assay [3] was “inactive” each time.
With `Cc1ccc(C2(COC(=O)C(C)C)CO2)c(OC(=O)C(C)C)c1` (stereo unspecified), the activation in assay [1] is 3.82%. The Potency result in assay [2] and in assay [3] was “inactive” in each case.
Consider `Cc1cc2c(c(=O)o1)C=C1CC[C@H]([C@H](C)Cn3cnc(=N)c4[nH]cnc43)C[C@@H]1O2`, for which the activation in assay [1] was 14.3%. Also, the Potency result in assay [2] and in assay [3] was “inactive” in each case.
`CC1(C)O[C@H]2CC(=O)OC[C@]23[C@H]2CC[C@@]4(C)[C@H](c5ccoc5)OC(=O)[C@H]5O[C@]54[C@]2(C)C(=O)C[C@@H]13`: the activation in assay [1] is -25.4% and 64.1% and 3.82%. Besides, the Potency result in assay [2] and in assay [3] was “inactive” throughout.
With `CC(=O)O[C@@H]1C[C@@H](C)[C@](O)(CCC2=CC(=O)OC2)[C@@]2(C)CCCC(C)(C)C12` (stereo partly specified), in assay [1], the activation is -29.8%. The Potency result in assay [2] and in assay [3] was “inactive” in each case.
Take `CCN(CCNC(=O)Nc1ccccc1Br)c1cccc(C)c1`: the activation in assay [1] is 5.67%. The Potency entry in assay [2] and in assay [3] was “inactive” throughout.
In the case of `COc1c2c(cc3c1-c1c(cc4c(c1OC)OCO4)CC(C)C(C)C3)OCO2` (stereo unspecified), the activation in assay [1] is -6.87%. The Potency result in assay [2] and in assay [3] was “inactive” in each case.
Consider `CC1(C)S[C@@H]2[C@H](NC(=O)[C@H](N)c3ccc(O)cc3)C(=O)N2[C@H]1C(=O)O`, for which, in assay [1], the activation was -5%. In addition, the Potency result in assay [2] and in assay [3] was “inactive” each time.
As to `COc1cc2c(c(OC)c1O)C(c1ccc(O)cc1)C1C(=O)OC3C(COC(=O)C1=C2)OC(CO)(OC1OC(COC(=O)/C=C/c2ccc(OC4OC(C)C(O)C(O)C4O)cc2)C(O)C(O)C1O)C3O` (stereo unspecified), the activation in assay [1] is 23.2%. Besides, the Potency entry in assay [2] and in assay [3] was “inactive” each time.
On to `C[C@@]12CC3(S(=O)(=O)O)OC(O1)[C@]1(COC(=O)c4ccccc4)[C@H]3C[C@]21O[C@@H]1O[C@H](CO)[C@@H](O)[C@H](O)[C@H]1O`, for which, in assay [1], the activation is 14.5%. Besides, the Potency entry in assay [2] and in assay [3] was “inactive” throughout.
Consider `CC1(C)CC2C3=CCC4[C@@]5(C)CC[C@H](OC6OCC(O)C(OC7OC(CO)C(O)C(O)C7O)C6O)C(C)(C)C5CC[C@@]4(C)[C@]3(C)C[C@H](O)[C@@]2(CO)[C@H](OC(=O)c2ccccc2)C1` (stereo partly specified), for which, in assay [1], the activation was 19.8%. The Potency entry in assay [2] and in assay [3] was “inactive” each time.
In the case of `C1CCC[C@H]2CCCN3CC[C@@H](CCCCCC[C@@H]4CCCN5CC[C@@H](CC1)O[C@@H]45)O[C@@H]23`, in assay [1], the activation was -4.33%. For the same compound, the activity change, negative = inhibition in assay [2] was 3.01% [at 0.092 µM]; in assay [3], -7.72% [at 0.092 µM].
As for `CCCCCc1ccc(/C=C/C(=O)Nc2cc(Cl)ccc2C(=O)O)cc1`, the activation in assay [1] was -1%. The Potency entry in assay [2] and in assay [3] was “inactive” each time.
